NADH enzymes: inhibitors of PK/LDH coupling enzymes, profiling panel, artefact control, biochemical, MLSMR library | IC50, µM (titrated, usually from 10 µM) | actives 0.02% (n = 65,000) | AID 774, 2007 | coupled PK/LDH NADH assays, four targets;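 active means single-dose screening hits from any of four coupled enzyme assays that gave an IC50 when retested across doses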;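 further: the DPM-DC format reads NADH fluorescence rather than 340 nm absorbance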
DPM-DC inhibit: S. pneumoniae DPM-DC inhibitors, primary screen, biochemical, PK/LDH-coupled NADH fluorescence | diphosphomevalonate decarboxylase (Streptococcus pneumoniae D39) | purified DPM-DC | calls only at 10 µM | actives 0.49% (n = 65,000) | AID 556, 2006;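 active means the 320 compounds with the highest percent inhibition in the single-dose primary screen, excluding strongly autofluorescent ones, cut at about 32% in these data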;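 further: kinetic rate of NADH fluorescence loss reporting ADP formed by the decarboxylase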
MK inhibit: S. pneumoniae MK inhibitors, primary screen, biochemical, PK/LDH-coupled NADH absorbance; mevalonate kinase [Streptococcus pneumoniae D39]; purified MK, PK/LDH-coupled NADH absorbance 340 nm; inhibition, % at 10 µM; actives 0.48% (n = 65,000); AID 555, 2006;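 active means ranked among the strongest by inhibition in the single 10 µM screen, a fixed top-ranked set picked for dose follow-up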
Fluor 339 460: intrinsic fluorescence of library compounds, ex339/em460 – biochemical, MLSMR library, data from DPM-DC assay, artefact control, profiling panel; compound autofluorescence, ex339/em460 nm, NADH buffer; hits give high values; 1 = no-compound wells, NADH background; AID 709, 2007; actives 5.5% (n = 65,000); fluorescence fold increase at 10 µM;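 active means at 10 µM, mean starting fluorescence two-fold or more over control wells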;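 further: signal is the first read of a kinetic run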
A340 absorber: compound light absorbance at 340 nm, profiling panel, artefact control, biochemical, MLSMR library, data from PS, PMK, MK assays; 65,000 tested, under 10 active; compound absorbance at 340 nm, fold over control; fold change at 10 µM; AID 708, 2007;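 active means at 10 µM dose, initial 340 nm absorbance at least 2 fold that of control wells; inactive means change under 2 fold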;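 further: initial absorbance extrapolated from kinetic A340 decline of NADH oxidation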
PMK inhibit: S. pneumoniae PMK inhibitors, primary screen, biochemical, mevalonate pathway, pilot trial included. phosphomevalonate kinase (Streptococcus pneumoniae D39). AID 539, 2006. actives 0.49% (n = 65,000). inhibition, % at 10 µM. purified PMK, PK/LDH-coupled NADH absorbance 340 nm;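 active means top-ranked compounds by inhibition in the single 10 µM screen, taking a fixed number of the strongest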
Hits are given with their value; i = inactive; nt = no result given; + = active, no number. The list is not random: actives were taken first. Their share in the collection is about 6.3%.

SMILES	NADH enzymes	DPM-DC inhibit	MK inhibit	Fluor 339 460	A340 absorber	PMK inhibit
O=C(C1CCN(c2ccc(N3CCOCC3)nn2)CC1)N1CCc2ccccc2C1	i	nt	i	4.7	i	i
Cc1ccc(-c2nn3c(C)nnc3s2)cc1NC(=O)c1ccc(-c2ccc(Cl)cc2Cl)o1	i	nt	i	3.7	i	i
COc1cccc(CN2CCN(c3cccc(C(F)(F)F)c3)CC2)c1OC	i	i	i	i	i	i
N=c1c(C(=O)NCc2ccco2)cc2c(=O)n3ccccc3nc2n1Cc1ccccc1	i	i	i	2.4	i	i
COCCSc1ccccc1C(=O)N1CCN(Cc2ccc3c(c2)OCO3)CC1	i	i	i	i	i	i
CCOc1ccc(C2C=C(c3ccc(C)cc3)Nc3ncnn32)cc1 (stereo not drawn)	i	nt	i	3.59	i	i
O=C(c1cccnc1)N1CCc2ccccc2C1	i	i	i	i	i	34
Cc1nc(N2CCN(C(=O)c3ccc(Cl)cc3)CC2)c(C#N)c2c1COC(C)(C)C2	i	nt	i	2.3	i	i
O=C(c1coc(=O)c(Br)c1)N1CCCc2ccccc21	i	nt	i	2.4	i	i
CCn1c2ccccc2c2cc(C3C(C#N)=C(N)OC4=C3C(=O)CC(C)(C)C4)ccc21 (stereo not drawn)	i	i	i	i	i	i
COc1ccc(OC)c(-c2cc(C(=O)Nc3cc(C)n(Cc4ccc(Cl)cc4)n3)no2)c1	i	i	i	3.8	i	i
CCc1nc2c(c(=O)[nH]1)C1(CCCC1)Cc1ccccc1-2	i	i	i	i	i	i
CSc1nc(C)cc(-n2ccc(=O)[nH]c2=O)n1	i	i	i	i	i	i
O=C(O)c1ccccc1NCN1C(=O)C2CC=C(Cl)CC2C1=O (stereo not drawn)	i	i	i	2.6	i	i
COc1cc(OC)c(NC(=O)c2ccco2)cc1Cl	i	i	i	i	i	i
CCOC(=O)CC1(C)NC(=O)c2c(C)sc(C(=O)OCC)c2N1 (stereo not drawn)	i	nt	i	3.9	i	i
COc1ccccc1NC(=O)N(CCCN1CCOCC1)Cc1cc2cc3c(cc2[nH]c1=O)OCO3	i	i	i	3.49	i	i
CCC(=O)Nc1ccc2oc(-c3ccccc3Br)nc2c1	i	i	i	i	i	i
CCOC(=O)CSC1=C(C#N)C(c2ccccc2Cl)C(C(=O)OC)C(=O)N1 (stereo not drawn)	i	i	i	i	i	i
c1nc2sc3c(c2c2nnnn12)CCC3	i	nt	i	2.1	i	i
COC(=O)c1cc(COc2ccc3ccc(=O)oc3c2)c(C)o1	i	nt	i	2.1	i	i
CCCN(CCC)CCNC(=O)c1cc2c(=O)n(C)c3ccccc3c2n1C	i	nt	i	i	i	i
COc1cc(Cl)c(C)cc1NC(=O)COC(=O)c1cnc(C)cn1	i	i	i	i	i	i
CCC(C)c1ccc(O)c(NC(=O)c2ncn[nH]2)c1 (stereo not drawn)	i	i	i	i	i	i
O=S(=O)(c1ccc2nc(-c3ccco3)c(-c3ccco3)nc2c1)N1CCOCC1	i	i	i	2.2	i	i
SMILES	NADH enzymes	DPM-DC inhibit	MK inhibit	Fluor 339 460	A340 absorber	PMK inhibit
Cc1cccn2c(=O)c3cc(C(=O)NCCCn4ccnc4)n(C)c3nc12	i	nt	i	5	i	i
CCCn1nc(NC(=O)c2cccs2)c2cc3cc(OC)ccc3nc21	i	nt	i	2.03	i	i
CCc1ccccc1NC(=O)CN1C(=O)C2CCCN2c2ncc(Cl)cc21 (stereo not drawn)	i	i	i	i	i	i
CCOC(=O)N1CCN(C(=O)c2ccc3c(c2)N(CC)CCS3)CC1	i	nt	i	2	i	i
O=C1OCc2cccc3cccc1c23	i	nt	i	2.1	i	i
CC1(CCc2ccc3c(c2)OCO3)NC(=O)c2ccccc2N1 (stereo not drawn)	i	nt	i	3.8	i	i
COc1ccc2cc(C(c3nnnn3C3CCCC3)N3CCc4ccccc4C3)c(=O)[nH]c2c1 (stereo not drawn)	i	i	i	i	i	i
CC1=CC=CC2=NC(=O)CC(C)(C(=O)N(CC(=O)NC(C)C)C3CCCC3)N12 (stereo not drawn)	i	nt	i	3.03	i	i
CCc1nnc2n1N=C(c1ccc(-c3cc(Cl)ccc3Cl)o1)CS2	i	i	i	i	i	i
Cc1ccc(-c2nnc3n2N=C(c2ccccc2Br)CS3)cc1	i	i	i	i	i	i
COc1ccc(-c2cc3ccccc3oc2=O)cc1NC(=O)c1ccc(Br)o1	i	nt	i	3.8	i	i
Cc1cccn2c(=O)c3cc(C#N)c(=N)n(Cc4ccncc4)c3nc12	i	i	i	i	i	i
Cc1ccc(S(=O)(=O)NCCN=C(CN2CCCC2)NS(=O)(=O)c2ccc(C)cc2)cc1	i	i	i	i	i	i
Cc1cc(C)c2c(=O)n(CC(=O)N3CCC(Cc4ccccc4)CC3)sc2n1	i	+	i	i	i	i
COc1ccccc1Cn1c2nc3ccccc3nc2c2c(=O)n(CC(C)C)cnc21	i	i	i	i	i	i
COCCCn1c2nc3ccccc3nc2c2c(=O)n(-c3ccccc3OC)c(C)nc21	i	i	i	i	i	i
COc1cc(NC(=O)c2ccc3c(c2)OCO3)ccc1NC(=O)C(C)C	i	i	i	i	i	i
COCCn1c(=N)c(C(=O)NCc2ccco2)cc2c(=O)n3ccccc3nc21	i	i	i	3	i	i
CC(C)OC(=O)c1c(F)c(F)c(N2CCOCC2)c(F)c1F	i	i	i	i	i	i
O=C(CN1C(=O)c2ccccc2C1=O)Nc1ccc(-c2nc3ccccc3o2)cc1	i	i	i	i	i	i
C=CCn1cnc2c(c1=O)c1nc3ccccc3nc1n2/N=C/c1ccccn1	i	i	i	2.5	i	i
CCOc1ccc(C2C=C(c3ccc(C)cc3)Nc3nnnn32)cc1 (stereo not drawn)	i	i	i	i	i	i
O=c1c2cc(N3CCOCC3)ccc2[nH]c(=S)n1CCN1CCCC1	i	i	i	2.6	i	i
COc1ccc(-c2[nH]ncc2-c2cnn(-c3ccccc3)c2)c(O)c1	i	i	i	i	i	i
COc1ccc(C(=O)Nn2cnc3scc(-c4cccs4)c3c2=O)c(O)c1	i	i	i	i	i	i
CCCCCCNC(=O)c1c(N)n(/N=C/c2ccco2)c2nc3ccccc3nc12	i	nt	i	3	i	i
Cc1nn2c3c(cnc2c1-c1ccccc1)C(=O)CCC3	i	i	i	i	i	i
Cc1cc(OCC(=O)C(C)(C)C)c2c(C)c(C)c(=O)oc2c1	i	nt	i	2.1	i	i
COC(=O)c1ccc2c(c1)N(C)CCS2	i	nt	i	2.1	i	i
CC(=O)N1CCc2cc(C(=O)CN3CCCCC3)ccc21	i	i	i	i	i	i
